Reference: PubChem BioAssay (NCATS)
Results filed as inconclusive are left out. Where a call stands in place of a potency, no number is given. Active and inactive are the calls of the source. Calls come from the whole dose curve; as a rule, active = well fitted inhibition curve with a large enough effect; inconclusive = small, poorly fitted or top-dose-only effect; inactive = no such curve, though single readings can be large or run the other way. Where a SMILES comes first, the peptide text is derived from it.

How the values were obtained:
[1] = tested on: Zika virus NS2B-NS3 protease (unlinked complex); experiment: Primary screen GU Rhodamine qHTS for Zika virus inhibitors: Unlinked NS2B-NS3 protease assay (AID 1347159); note: nearly all actives have a fitted effect of over 60% in size
Outline: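 Noncovalent NS2B hydrophilic domain–NS3 protease domain complex (25 nM) preincubated 15 min at room temperature with compounds (up to 114 microM) in 10 mM Tris-HCl pH 8.0, 0.01% Tween 20; 1.5 microM Rhodamine110 substrate added, fluorescence change over 15 min fitted to Hill equation.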

[2] = tested on: Zika virus NS2B-NS3 protease (linked construct); experiment: Primary screen NINDS Rhodamine qHTS for Zika virus inhibitors (AID 1347160); note: nearly all actives have a fitted effect of over 55% in size
Outline: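 Purified linked NS2B-NS3 protease (NS2B hydrophilic domain joined to NS3 protease by flexible linker), 25 nM in 10 mM Tris-HCl pH 8.0, 0.01% Tween 20. Compounds titrated, 15 min preincubation at room temperature; 1.5 microM Rhodamine110 substrate, FITC fluorescence change over 15 min.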
Potency is the fitted concentration of half-maximal effect.

Q: Which results are given for `CC(=O)O[C@H]1[C@H](C)[C@@H](O)[C@H]2[C@@H]1C=C(C(=O)O)[C@H]1C[C@@H]3[C@H]([C@H]21)[C@H]1C(=O)O[C@@H]2CC[C@@]3(C)O[C@]1(O)[C@@H]2C`?
A: Potency [1]: inactive; Potency [2]: inactive

Q: Which Potency [1] does the source give for `NC1CCC(N[C@@H]2C[C@H]2c2ccccc2)CC1` (some centres not stated) here?
A: The Potency was “inactive”.

Q: What about the Potency [2] of the same compound?
A: The Potency was “inactive”.

Q: What does the source list for `CC(/C=C/C1(O)C(C)CC(O)CC1(C)C)OC1OC(CO)C(O)C(O)C1O` (configuration not stated)?
A: Potency [1]: inactive; Potency [2]: inactive

Q: Which results are given for `CC(NC(=O)CC(=O)O)c1nc2ccccc2c(=O)[nH]1` (configuration not stated)?
A: Potency [1]: 44.7 µM (active); Potency [2]: 25.1 µM (active)

Q: What does the source list for `C=C1C(=O)OC2/C=C(\C)CC/C=C(\C(=O)O)CC/C=C(\C)CCC12` (configuration not stated)?
A: Potency [1]: inactive; Potency [2]: inactive

Q: Which results are given for `c1ccc(Cc2ncc3c(n2)CCNCC3)cc1`?
A: Potency [1]: inactive; Potency [2]: inactive

Q: Which results are given for `O=C1N(CC2CCCCN2)CCN1c1ccccc1` (configuration not stated)?
A: Potency [1]: inactive; Potency [2]: inactive

Q: For `Cc1c(N2C(=O)c3ccc(C(=O)O)cc3C2=O)c(=O)n(-c2ccccc2)n1C`, which Potency [1] is on record?
A: Its Potency is “inactive”.

Q: What about the Potency [2] of the same compound?
A: The Potency was “inactive”.

Q: For `C=C[C@H]1[C@H](O[C@@H]2O[C@H](CO)[C@@H](O)[C@H](O)[C@H]2O)OC=C(C(=O)OC)[C@H]1C[C@@H]1N[C@H](C(=O)O)Cc2c1[nH]c1ccccc21`, which Potency [1] is on record?
A: Its Potency is “inactive”.

Q: What about the Potency [2] of the same compound?
A: Its Potency is “inactive”.

Q: How did the Potency [1] turn out when `OC[C@H]1O[C@@H](Oc2ccc3c(c2)OC[C@H]2c4cc5c(cc4O[C@@H]32)OCO5)[C@H](O)[C@@H](O)[C@@H]1O` was run?
A: The Potency was “inactive”.

Q: And the Potency [2]?
A: The Potency was “inactive”.

Q: For `C=C1CCC(OC(C)=O)C2(C)CC3(O)OC(=O)C(C)=C3CC12` (configuration not stated), which Potency [1] is on record?
A: Its Potency is “inactive”.

Q: What about the Potency [2] of the same compound?
A: Its Potency is “inactive”.

Q: With `C[C@@H]1C(=O)O[C@H]2CC34[C@H]5C[C@@H](C(C)(C)C)C36[C@@H](OC(=O)[C@@H]6O)OC4(C(=O)O5)[C@]21O` (some centres not stated) as the compound, how does the Potency [1] read?
A: The Potency was “inactive”.

Q: What about the Potency [2] of the same compound?
A: The Potency was “inactive”.

Q: How did the Potency [1] turn out when `O=c1c2ccccc2nc2n1CCC2O` (configuration not stated) was run?
A: Its Potency is “inactive”.

Q: What about the Potency [2] of the same compound?
A: The Potency was “inactive”.

Q: Which Potency [1] does the source give for `CC1(CO)CC[C@]2(C(=O)O[C@@H]3O[C@H](CO)[C@@H](O)[C@H](O)[C@H]3O)CC[C@]3(C)C(=CCC4[C@@]5(C)C[C@H](O)[C@H](O[C@@H]6OC[C@@H](O)[C@H](O)[C@H]6O)[C@@](C)(CO)C5CC[C@]43C)C2C1` (some centres not stated) here?
A: Its Potency is “inactive”.

Q: What about the Potency [2] of the same compound?
A: Its Potency is “inactive”.

Q: Which Potency [1] does the source give for `C[C@@H]1C[C@H]2[C@@H]3CCC4=CC(=O)C=C[C@]4(C)[C@@]3(F)[C@@H](O)C[C@]2(C)[C@@]1(O)C(=O)COP(=O)(O)O` here?
A: The Potency was “inactive”.

Q: And the Potency [2]?
A: The Potency was “inactive”.

Q: What does the source list for `O=c1c2cccnc2n(-c2cccc([N+](=O)[O-])c2)c(=O)n1Cc1ccncc1`?
A: Potency [1]: inactive; Potency [2]: inactive

Q: With `COc1cc(C(C)=O)ccc1O[C@@H]1O[C@H](CO[C@@H]2O[C@@H](C)[C@H](O)[C@@H](O)[C@H]2O)[C@@H](O)[C@H](O)[C@H]1O` as the compound, how does the Potency [1] read?
A: The Potency was “inactive”.

Q: And the Potency [2]?
A: The Potency was “inactive”.

Q: `CC1NC(=O)CNC(=O)C(C(C)C)NC(=O)C2CCCN2C(=O)C(C(C)C)NC(=O)C(Cc2c[nH]c3ccccc23)NC1=O` (configuration not stated) (cyclo(GAWVPV); configuration not given here) was tested. Which Potency [1] did it give?
A: The Potency was “inactive”.

Q: And the Potency [2]?
A: Its Potency is “inactive”.

Q: With `c1ccc(C(OC2CCN(CCCc3nn[nH]n3)CC2)c2ccccc2)cc1` as the compound, how does the Potency [1] read?
A: Its Potency is “inactive”.

Q: And the Potency [2]?
A: The Potency was “inactive”.

Q: With `COc1c2c(c(C)c3c1C(=O)OC3)O[C@@]1(C)C[C@@H](O)[C@]34O[C@](OC)(CC[C@]3(C)[C@H]1C2)OC4(C)C` as the compound, how does the Potency [1] read?
A: The Potency was “inactive”.

Q: What about the Potency [2] of the same compound?
A: The Potency was “inactive”.

Q: Which Potency [1] does the source give for `O=C(OCC12OC1C=CC(OC(=O)c1ccccc1)C2O)c1ccccc1` (configuration not stated) here?
A: The Potency was “inactive”.

Q: And the Potency [2]?
A: The Potency was “inactive”.

Q: How did the Potency [1] turn out when `CC(C)(O)C1=CCC23COC(C2)C(O)(C(=O)O)CCC13` (configuration not stated) was run?
A: The Potency was “inactive”.

Q: And the Potency [2]?
A: Its Potency is “inactive”.

Q: `COc1ccc(C2=CC(=O)OC2Cc2ccc(O)cc2)c(O)c1` (configuration not stated) was tested. Which Potency [1] did it give?
A: Its Potency is “inactive”.

Q: And the Potency [2]?
A: The Potency was “inactive”.

Q: Which results are given for `COC(=O)[C@@]1(O)C=CC[C@@H]2[C@@]3(C)C[C@@H](c4ccoc4)OC(=O)[C@H]3CC[C@]21C`?
A: Potency [1]: inactive; Potency [2]: inactive

Q: What does the source list for `C=C1CC/C=C(/CO)C(=O)C[C@@H]2[C@@H]1CC2(C)C`?
A: Potency [1]: inactive; Potency [2]: inactive

Q: Which results are given for `FC(F)(F)c1cc(C(F)(F)F)c2ccc3nc(-c4nnco4)cn3c2n1`?
A: Potency [1]: inactive; Potency [2]: inactive

Q: How did the Potency [1] turn out when `C=CC1(C)CC2=CCC3C(C)(C(=O)O)CCCC3(C)C2CC1OC(C)=O` (configuration not stated) was run?
A: Its Potency is “inactive”.

Q: And the Potency [2]?
A: Its Potency is “inactive”.

Q: Which results are given for `C[C@H]1CN(C[C@H](Cc2ccccc2)C(=O)NCC(=O)O)CC[C@@]1(C)c1cccc(O)c1`?
A: Potency [1]: inactive; Potency [2]: inactive

Q: What does the source list for `O=C(/C=C/c1ccc(O)cc1)OC[C@]12O[C@H]1[C@@H](O)[C@@H]1C=CO[C@@H](O[C@@H]3O[C@H](CO)[C@@H](O)[C@H](O)[C@H]3O)[C@@H]12`?
A: Potency [1]: inactive; Potency [2]: inactive

Q: Which results are given for `CCC(C)(O)C(O)C(=O)OCc1ccc(O[C@@H]2O[C@H](CO)[C@@H](O)[C@H](O)[C@H]2O)cc1` (some centres not stated)?
A: Potency [1]: inactive; Potency [2]: inactive

Q: `O=C(CCO[C@@H]1O[C@H](CO)[C@@H](O)[C@H](O)[C@H]1O)c1ccc(O)cc1` was tested. Which Potency [1] did it give?
A: Its Potency is “inactive”.

Q: What about the Potency [2] of the same compound?
A: The Potency was “inactive”.
